The campaign covered roughly 360,000 compounds. About 25,000 (6.9%) were called active. About 9% were inconclusive and are not listed. The call rests on the fitted dose curve; in most records, active means well fitted inhibition curve with a large enough effect; inconclusive means small, poorly fitted or top-dose-only effect; inactive means flat fitted curve, though single readings scatter. Only a selection was taken, and actives are over-represented in it overall.
Molecular target: Luciferin 4-monooxygenase (Photinus pyralis) (UniProt P08659)
Sequence (P08659 whole entry, looked up): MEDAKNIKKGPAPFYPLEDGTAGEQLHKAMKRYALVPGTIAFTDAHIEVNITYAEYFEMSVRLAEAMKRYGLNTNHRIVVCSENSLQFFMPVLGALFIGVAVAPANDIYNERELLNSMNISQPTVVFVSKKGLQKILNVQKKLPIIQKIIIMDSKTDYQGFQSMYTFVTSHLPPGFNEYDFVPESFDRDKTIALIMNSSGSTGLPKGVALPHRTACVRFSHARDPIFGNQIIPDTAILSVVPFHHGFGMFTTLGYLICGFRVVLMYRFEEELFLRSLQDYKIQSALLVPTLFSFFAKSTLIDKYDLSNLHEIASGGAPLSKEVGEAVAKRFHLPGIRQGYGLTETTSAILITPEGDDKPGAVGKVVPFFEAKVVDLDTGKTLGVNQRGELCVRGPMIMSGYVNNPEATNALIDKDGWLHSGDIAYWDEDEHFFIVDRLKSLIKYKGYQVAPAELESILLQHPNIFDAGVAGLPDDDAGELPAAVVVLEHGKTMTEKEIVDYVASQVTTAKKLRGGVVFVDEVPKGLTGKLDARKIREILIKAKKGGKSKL
Experiment: qHTS profiling assay for firefly luciferase inhibitor/activator using purifed enzyme and Km concentrations of substrates (counterscreen for miR-21 project); further: nearly all actives have a fitted effect of over 55% in size;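 on activity change, negative = inhibition: plate controls were vehicle for no effect and reference inhibitor for full effect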
Details: purified FLuc, luminescence inhibition; series mostly up to 57.5 µM; activity change, negative = inhibition: at the top concentration
Summary of the method: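 Purified P. pyralis luciferase (10nM final) with 10uM D-luciferin and 10uM ATP (Km levels) in 50mM Tris acetate pH 7.5, 10mM Mg acetate, 0.01% Tween-20, 0.05% BSA; qHTS 6-point titration, ~60 µM downward; luminescence read.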
Potency means the concentration at half of the fitted maximal effect.

| SMILES | activity change, negative = inhibition | Potency |
| --- | --- | --- |
| CC(C)CCNC(=O)CSc1nc2ccccc2nc1Cc1ccc(Cl)cc1 | -4.71% (inactive) | – |
| CCc1ccc(NC(=O)N2CCN(C(=O)c3nsc4ccccc34)CC2)cc1 | -10.4% (inactive) | – |
| COc1ccc(C(=O)Nc2ccc(N3CCC(C)CC3)cc2)cc1Br | -1.07% (inactive) | – |
| Cc1ccoc1C(=O)Nc1cccc(Oc2ccccc2)c1 | – | 6.75 µM (active) |
| Cc1cc(NS(=O)(=O)c2ccc(NC(=O)c3cccnc3)cc2)nc(C)n1 | -0.527% (inactive) | – |
| COC(=O)/C(=C1\Oc2ccc(C(C)(C)C)cc2S1)C(F)(F)F | – | 3.79 µM (active) |
| Cc1cccc(OCC(=O)NCCCNC(=O)c2ccccn2)c1 | -1.63% (inactive) | – |
| COc1ccc(OCCCC(=O)Nc2cccc(S(=O)(=O)N3CCCCCC3)c2)cc1 | -12.1% (inactive) | – |
| Cc1nn(Cc2ccccc2)c(Cl)c1C(=O)OC1CCOC1=O (centres undefined) | 2.71% (inactive) | – |
| CCCCn1c(N)c(N(CCOC)C(=O)c2cccc(S(=O)(=O)N(C)c3ccccc3)c2)c(=O)[nH]c1=O | -6.07% (inactive) | – |
| O=C(NCCc1ccccc1)c1ccc2c(c1)N(Cc1ccccc1)CCS2 | -4.39% (inactive) | – |
| O=C(c1[nH]ncc1-c1ccc(Cl)cc1)C1CO1 (centres undefined) | -11.5% (inactive) | – |
| O=S(=O)(c1ccc(Br)cc1)c1nnn2c1nc(N1CCOCC1)c1sccc12 | 4.66% (inactive) | – |
| O=C(Nc1sc2c(c1-c1nc3ccccc3[nH]1)CCCC2)C1CC1 | -7.46% (inactive) | – |
| COc1ccc(C)cc1Nc1nc(-c2c(C)[nH]c3ccccc23)cs1 | – | 13.5 µM (active) |
| CC(Sc1nc(-c2ccccc2)cc(C(F)(F)F)n1)C(=O)Nc1ccc2c(c1)OCO2 (centres undefined) | 0.268% (inactive) | – |
| O=c1[nH]c(CCl)nc2cc(-c3ccc(Cl)cc3)sc12 | – | 0.107 µM (active) |
| Cc1ccc(CNC(=O)CSC2=Nc3ccccc3C3=NC(C)C(=O)N23)cc1 (centres undefined) | -7.16% (inactive) | – |
| Cc1ccnc(NC(=O)C(C)N2C(=O)c3ccccc3C2=O)c1 (centres undefined) | -0.934% (inactive) | – |
| COc1ccccc1OCCOc1ccc(/C=C2\C(=N)N3N=C(C)SC3=NC2=O)cc1 | -12.2% (inactive) | – |
| O=C(CS(=O)(=O)c1cccc2nsnc12)N1CCN(c2cccc(Cl)c2)CC1 | -0.818% (inactive) | – |
| CC1CCN(C2=NC(=O)/C(=C/c3ccc(O)cc3)S2)CC1 | – | 10.7 µM (active) |
| COc1ccc(Cl)cc1NC(=O)Cn1c(=O)c2ccccc2n2nncc12 | -9.12% (inactive) | – |
| Cc1cnc(C(=O)OCC(=O)N2CCc3ccccc32)cn1 | -1.84% (inactive) | – |
| CCCCn1c(N)c(N(CCC(C)C)C(=O)COC(=O)c2cccnc2OCC)c(=O)[nH]c1=O | -0.738% (inactive) | – |
| Nc1nnn(CC(=O)N/N=C/c2ccccc2)n1 | -1.5% (inactive) | – |

| SMILES | activity change, negative = inhibition | Potency |
| --- | --- | --- |
| Cc1cc2c(c(=O)n1Cc1ccccc1)C1O[C@](CCCCN3C(=O)c4ccccc4C3=O)(Cc3ccccc31)O2 | 4.34% [at 11.5 µM] (inactive) | – |
| CCc1ccnc(NC(=O)Nc2ccc(OCc3ccccc3)cc2)c1 | -2.87% (inactive) | – |
| COc1ccc(C)cc1NC(=O)c1ccc(-c2ccc(C(C)=O)cc2)o1 | -11.1% (inactive) | – |
| Cc1ccc(/C=N/NC(=O)COc2ccccc2-c2ccccc2)cc1 | 4.74% (inactive) | – |
| COc1ccc(-c2nc3ccccc3o2)cc1NC(=O)c1cc([N+](=O)[O-])ccc1N1CCOCC1 | 3.15% (inactive) | – |
| O=C(OCC(=O)N1CCCC1)c1ccc(Cl)nc1 | 2.43% (inactive) | – |
| CC(=O)NCCC(=O)Nc1nc(C)c(Cc2ccc3c(c2)OCO3)s1 | -13.8% (inactive) | – |
| COc1cc(C(=O)NNC(=O)CN2C(=O)NC3(CCCC3)C2=O)cc(OC)c1OC | 4.08% (inactive) | – |
| Cc1cc(C)c(-c2n[nH]c3c2C(c2ccccc2F)N(CCO)C3=O)c(O)c1 (centres undefined) | -1.58% (inactive) | – |
| COc1ccc2c(c1OC)C(=O)N(c1ccc(O)cc1)C2 | – | 15.1 µM (active) |
| CC(C)c1ccc(/C=C/C(=O)NCCCN2CCOCC2)cc1 | – | 21.3 µM (active) |
| Cc1ccccc1NC(=O)c1cc(S(=O)(=O)N2CCOCC2)cs1 | -0.63% (inactive) | – |
| CC(C)CNC(=O)CC(c1ccccc1)c1c(O)ccc2ccccc12 (centres undefined) | 8.33% (inactive) | – |
| Cc1ccc(Cl)cc1N(C)C(=O)Cn1nc(Cc2cccnc2)c2ccccc2c1=O | -1.43% (inactive) | – |
| CN(C)c1ccc(NC(=O)CSc2nc(-c3ccco3)cc(C(F)(F)F)n2)cc1 | 2.16% (inactive) | – |
| Cc1ccnc(N2CCCC(C(=O)NC3CC3)C2)n1 (centres undefined) | 0.897% (inactive) | – |
| O=C(CCc1nc(CN2CCN(S(=O)(=O)c3ccc(Cl)cc3)CC2)no1)N1CCCCC1 | -5.93% (inactive) | – |
| O=C1OC(C(=O)Nc2cccc(Br)c2)Cc2ccccc21 (centres undefined) | -0.169% (inactive) | – |
| COc1cccc(NC(=O)c2ccc(Cn3cc([N+](=O)[O-])cn3)o2)c1 | -4.26% (inactive) | – |
| COC(=O)Cc1csc(Nc2c(C)n(C)n(-c3ccccc3)c2=O)n1 | 0.205% (inactive) | – |
| Cn1c(=O)c2c(nc(Oc3ccc(C#N)cc3)n2Cc2ccc(Cl)cc2Cl)n(C)c1=O | -3.98% (inactive) | – |
| Cc1cccn2c(=O)c(/C=C3\SC(=S)N(CC(C)C)C3=O)c(NCCCOC(C)C)nc12 | 1.38% (inactive) | – |
| CCOC(=O)NC(=O)CSc1nnc(SCCC(=O)O)s1 | 2.64% (inactive) | – |
| Cc1ccc(C)c(Cn2c(C(=O)O)c(CNCc3cccs3)c3ccccc32)c1 | -3% (inactive) | – |
| O=C(Cn1ncc(N2CCCC2)c(Br)c1=O)c1ccc(Cl)cc1 | – | 19 µM (active) |
| Cc1cc2nc(-c3ccc(NC(=O)c4cccnc4)cc3)oc2cc1C | – | 6.75 µM (active) |

| SMILES | activity change, negative = inhibition | Potency |
| --- | --- | --- |
| COc1ccc(NC(=O)C2CCC(CNS(=O)(=O)c3csc(C(N)=O)c3)CC2)cc1OC (centres undefined) | -0.339% (inactive) | – |
| CC(C)CC(=O)NC(=S)NNC(=O)c1cccc([N+](=O)[O-])c1 | -3.1% (inactive) | – |
| COc1cc(N=Cc2c(O)[nH]c3ccccc23)cc(OC)c1OC | -17.8% (inactive) | – |
| CCOC(=O)c1ccc2c(c1)N(Cc1cccc(OC)c1)C(=O)c1ccccc1S2(=O)=O | 4.9% (inactive) | – |
| OCCN1CCN(C(=S)c2ccc(-c3ccccc3)cc2)CC1 | -14.4% (inactive) | – |
| O=C(c1ccc(S(=O)(=O)c2ccccc2)cc1)N1CCCCCC1 | 4.38% (inactive) | – |
| COc1ccccc1N1CCN(c2ccc(=O)n(CC(=O)NCc3ccc(OC(C)C)cc3)n2)CC1 | -8.85% (inactive) | – |
| CCOC(=O)c1ccc(NC(=O)c2nc(SCc3ccc(F)cc3)ncc2Cl)cc1 | -7.43% (inactive) | – |
| COc1ccc(NC(=S)NC2CCS(=O)(=O)C2)cc1 (centres undefined) | 3.48% (inactive) | – |
| CCCc1nc2ccccc2c(=O)n1/N=C/c1ccc(O)c(O)c1 | 1.87% (inactive) | – |
| Cc1ccc2nc(-c3cccc(Br)c3)cc(C(=O)Nn3cnnc3)c2c1 | – | 0.536 µM (active) |
| COCCNC(=O)COc1ccccc1C | -1.43% (inactive) | – |
| CCC(C)N(C(=O)CSc1nnnn1-c1ccccc1OC)C1CCS(=O)(=O)C1 (centres undefined) | 0.645% (inactive) | – |
| O=C(CNC(=O)c1ccco1)OCC(=O)c1ccccc1 | -3.69% (inactive) | – |
| O=C(N/N=C/c1ccc([N+](=O)[O-])cc1)C(=O)N1CCCC1 | 1.64% (inactive) | – |
| O=C(O)/C=C\C(=O)Nc1ccc(OCc2ccccc2)cc1 | – | 19 µM (active) |
| O=Cc1ccc(OCc2cn3ccccc3n2)cc1 | – | 12 µM (active) |
| O=c1cccc(-c2ccc(Br)cc2)o1 | 3.87% [at 2.3 µM] (inactive) | – |
| Cn1c(=O)c2c(SCC(=O)N3CCc4ccccc43)nc(-c3ccc(Cl)cc3)nc2n(C)c1=O | 0.741% (inactive) | – |
| COc1ccc(C(=O)NC(=S)Nc2ccc(Cl)cn2)cc1OC | -5.46% (inactive) | – |
| Cc1ccc(C(=O)CCC(=O)N(C)CC(=O)Nc2c(Cl)cccc2Cl)cc1 | -16.9% (inactive) | – |
| O=C(NCC(c1cccs1)N1CCOCC1)c1cc(-c2ccccn2)nc2ccccc12 (centres undefined) | -10.4% (inactive) | – |
| Clc1cccc(N=C2NN=C(c3ccc4c(c3)OCCO4)CS2)c1 | – | 2.13 µM (active) |
| CC(=O)Nc1ccc(NC(=O)c2cc3sccc3n2Cc2ccc(F)cc2)cc1 | -7.58% (inactive) | – |
| CCOC(=O)c1ccc(-c2ccc(C(=O)Nc3cccnc3)o2)cc1 | – | 15.1 µM (active) |
| Cc1ccccc1-n1nc(C)c2c1N=C1C(Cl)=CC(Cl)=CN1C2c1ccc(C(=O)O)cc1 (centres undefined) | -8.87% (inactive) | – |

| SMILES | activity change, negative = inhibition | Potency |
| --- | --- | --- |
| COc1ccccc1-c1cc(C(F)(F)F)nc(S(=O)(=O)CCCC(=O)Nc2cc(C)ccc2O)n1 | 2.47% (inactive) | – |
| Cc1c(NS(=O)(=O)c2ccc(Cl)cc2)c(=O)n(-c2ccccc2)n1C | 5.5% (inactive) | – |
| CCS(=O)(=O)N1CCC(n2c(C)nc3cccnc32)CC1 | 0.647% (inactive) | – |
| CCc1nc2ccccc2c(C(=O)OC2CCCCC2=O)c1C (centres undefined) | -1.89% (inactive) | – |
| Cc1ccc(-n2c(-c3ccc(Cl)cc3)n[nH]c2=S)cc1 | -2.19% (inactive) | – |
| Cc1cc(OC(=O)c2ccccc2Cl)ccc1N1C(=O)CCC1=O | – | 5.36 µM (active) |
| CCOC(=O)N1CCC(NC(=O)CCc2ccccc2)CC1 | 0.99% (inactive) | – |
| CN(C(=O)CSc1nnc(Nc2ccccc2)s1)C1CCS(=O)(=O)C1 (centres undefined) | – | 16.9 µM (active) |
| CSc1ccc(/C=N/NC(=O)c2cccc(Cl)c2)cc1 | – | 5.36 µM (active) |
| Cc1ccc(-c2nnc(SCc3ccccc3C)o2)cc1 | – | 10.7 µM (active) |
| Cc1ccc(N2CCN(C(=O)CCc3c(C)nc4c(c3C)c(=O)n(C)c(=O)n4C)CC2)c(C)c1 | -0.374% (inactive) | – |
| COc1ccc(CC(=O)c2ccc(O)cc2O)cc1OC | -6.24% (inactive) | – |
| CC(NC(=O)CN(C)S(=O)(=O)c1ccc(F)cc1)C1CC2CCC1C2 (centres undefined) | 6.14% (inactive) | – |
| CC1Cc2ccccc2N1S(=O)(=O)c1cccc(C(=O)NCC(c2ccco2)N2CCCC2)c1 (centres undefined) | -0.976% (inactive) | – |
| CC1CCCC(C)N1C(=O)COC(=O)COc1ccccc1C#N (centres undefined) | 2.51% (inactive) | – |
| Cn1c(-c2ccc(C(F)(F)F)cc2)cc2onc(-c3ccccc3)c2c1=O | – | 0.536 µM (active) |
| CN1CCN(C2(CNC(=O)COc3ccc(C(C)(C)C)cc3)CCCCC2)CC1 | -0.665% (inactive) | – |
| COCCN(C(=O)C(C)C)c1nnc(-c2ccc(C(C)(C)C)cc2)s1 | – | 15.1 µM (active) |
| Cc1c(NC(=O)Cc2ccccc2)cccc1-c1nc2cccnc2s1 | 1.87% (inactive) | – |
| CCOc1ccc(CCNC(=O)COC(=O)c2ccc(F)c(S(=O)(=O)N3CCOCC3)c2)cc1OCC | 0.0182% (inactive) | – |
| COc1ccc2nc(Nc3nc4cc5c(cc4s3)OCCO5)sc2c1 | – | 9.53 µM (active) |
| COc1ccc(/C=N/OCc2ccccc2C#N)c(OC)c1 | – | 21.3 µM (active) |
| Cc1ccc(S(=O)(=O)N2CCC(C(=O)OCC(=O)N(C)c3ccccc3)CC2)cc1C | 9.29% (inactive) | – |
| CCOC(=O)C1(CCOC)CCN(Cc2cc3ccccc3s2)CC1 | -3.36% (inactive) | – |
| Cc1ccc(CSc2nc3ccsc3c(=O)n2CCC(C)C)cc1 | 1.43% (inactive) | – |
| CCCCN(CC)CCCNC(=O)Cn1ncc2c([nH]c3ccc(C)cc32)c1=O | -6.5% (inactive) | – |

Reference: PubChem BioAssay AID588342 (National Center for Advancing Translational Sciences (NCATS), 2011)
